From PubChem
IP6K1 inhibitor = inhibitors of human IP6K1 | IP6K1 kinase, ADP-Glo luminescence, 2 h; hits give low values | 140,000 compounds, 0.81% hits | activity change, % (series mostly up to about 58 µM) | Q92551 | AID 1645851; in the data active means activity change below about -25%; further: on the % scale 0 is the no-effect control and ±100 the full control effect
Target sequence (Q92551 whole entry, looked up): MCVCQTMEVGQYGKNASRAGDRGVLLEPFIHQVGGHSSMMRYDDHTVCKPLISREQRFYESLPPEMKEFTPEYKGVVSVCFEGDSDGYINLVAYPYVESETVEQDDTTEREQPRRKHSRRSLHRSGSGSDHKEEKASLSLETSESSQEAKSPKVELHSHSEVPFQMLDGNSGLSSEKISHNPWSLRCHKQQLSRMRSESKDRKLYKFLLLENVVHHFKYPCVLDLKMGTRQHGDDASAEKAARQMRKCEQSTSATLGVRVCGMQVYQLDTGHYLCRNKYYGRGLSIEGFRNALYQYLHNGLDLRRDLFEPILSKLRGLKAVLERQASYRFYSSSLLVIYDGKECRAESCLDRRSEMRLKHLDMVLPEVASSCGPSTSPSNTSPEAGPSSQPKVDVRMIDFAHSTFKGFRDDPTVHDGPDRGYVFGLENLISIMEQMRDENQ
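ADP-Glo luminescence measures ADP made by human IP6K1 during a 2 h RT reaction with ATP/IP6 (mix at 1.3 mM/130 uM); top library doses 57.5 and 19.1 uM final.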
SNCA viab count = counter-screen for SNCA expression inhibitors: cell viability | AID 1671193 | Potency, µM (top dose mostly 57.1 µM), for inactives: at the highest dose activity change, negative = cytotoxicity, usual class: cytotoxic | 150,000 compounds, 0.12% hits | HEK-293-SNCA-luc viability, GF-AFC fluorescence, 24 h;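 further: potency means the concentration at half of the fitted maximal effect; 0% = DMSO-treated cells and -100% = medium-only wells without cells; nearly all actives have a fitted effect of over 30% in size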
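HEK-293-SNCA-luc cells (1500/well) plated 24 h, then exposed 24 h to a dilution series; GF-AFC added 30 min at 37C, fluorescence 405/540 nm; normalised to medium-only and DMSO wells, Hill fit.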
KDM5B inh = inhibitors of human KDM5B histone demethylase; KDM5B demethylase, FDH-coupled NADH fluorescence (FDH is formaldehyde dehydrogenase); Potency, µM (top dose mostly 57.7 µM), most hits filed as inhibitors; 220,000 compounds, 2.6% hits; further: potency means the concentration at half of the fitted maximal effect; 0% is about no effect; nearly all actives have a fitted effect of over 70% in size
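Inhibition is measured as reduced NADH fluorescence generation from FDH coupling to formaldehyde release. Truncated KDM5BΔAP at 200 nM final acts on H3K4me3 peptide (12.5 µM in substrate mix) in pH 7.5 HEPES buffer with Tween-20, 30 min, room temperature.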
SNCA expr inhib = reduces expression of the alpha-synuclein gene | HEK-293 SNCA-luciferase knock-in, luminescence, 24 h | Potency, µM (top dose mostly 57.2 µM), without a hit: top-dose activity change, negative = inhibition, usual class: inhibitors | 140,000 compounds, 0.17% hits;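 further: potency means the concentration at half of the fitted maximal effect; plate controls were DMSO cells for no effect and cell-free wells for full effect; nearly all actives have a fitted effect of over 45% in size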
An asterisk follows results filed as active; i = inactive; ? = inconclusive; . = no result shown; [ ] = dose if it differs, or a comment. Hits are enriched below; roughly 2.9% of the tested compounds scored in any of these assays. Unless noted, the call rests on the fitted dose curve; in most records, active means well fitted curve in the direction sought with a large enough effect; inconclusive means small, poorly fitted or top-dose-only effect, or another doubt; inactive means no such curve, though single readings can be large; an effect the other way counts as inactive or inconclusive.

SMILES	IP6K1 inhibitor	SNCA viab count	KDM5B inh	SNCA expr inhib
O=C(c1ccc(F)cc1Cl)N1CCc2c(nc3cc[nH]n3c2=O)C1	8	7%	28µM*	-6%
CCCCN1CCN(C(=O)c2cc(NC(=O)C3CCC3)cc3nc(C)ccc23)CC1	8	6%	32µM*	6%
COc1cccc(CC(=O)N2CCC(CCn3c(C)cnc3-c3cccnc3)CC2)c1	20	1%	.	8%
COCCN(Cc1ccccn1)C(=O)c1ccc2c(c1)ncn2C	33	-4%	i	2%
CC(C)c1nnc2ccc(N3CCCC(C(=O)O)C3)nn12 (stereo not drawn)	.	.	i	.
CC(=O)NC1(C(=O)NCC(=O)NC(C)(C)C)CCCCC1	.	.	i	.
COc1cccc(Nc2ccc3c(n2)C(C)(C(=O)NCCc2cnc[nH]2)CN(C)C3)c1 (stereo not drawn)	19	-22%[87.6 µM]	40µM*	1%[87.6 µM]
Cc1ccc(-c2ccc3c(n2)CN(C)C(=O)CO3)cc1	-10	4%[87.6 µM]	i	90%[87.6 µM]
CCc1ccc(-n2c(=O)c3c4c(sc3n(Cc3ccc(C)cc3)c2=O)CCC4)cc1	4	-3%	i	7%
COc1ccc2c(C)c(C(=O)NCc3nc(-c4ncccn4)no3)oc2c1	12	-2%	i	1%
Cc1noc(-c2ccn3c(CNC(=O)Cc4ccc(OC(F)(F)F)cc4)nnc3c2)n1	-4	10%	?	-17%
COc1ccc(CC(=O)Nc2ccc([C@@H](O)[C@H]3COCC(=O)N3CC(C)C)cc2)cc1	9	-4%[87.6 µM]	i	-2%[87.6 µM]
COCCNC(=O)C1(C)CN(Cc2ccccc2)Cc2ccc(Nc3ccccc3)nc21 (stereo not drawn)	1	-25%[87.6 µM]	32µM*	-3%[87.6 µM]
CCN(Cc1ccc(C)o1)C(=O)c1ccc2nc(-c3ccc(F)cc3)cn2c1	6	-2%	28µM*	21%
CNC(=O)c1cccc2c1CCN2C(=O)Nc1ccc(F)cc1	-5	-5%	i	?
Cn1cccc1CN1CCC2CC(=O)NCCC2C1 (stereo not drawn)	1	4%[87.6 µM]	100µM*	1%[87.6 µM]
O=C(NCc1nnc2ccc(-c3ccccc3)nn12)c1cccc(C(F)(F)F)c1	10	-19%	32µM*	-2%
Brc1ccc(-c2ccnc3nc(-c4cccs4)nn23)cc1	1	10%	7.9µM*	138%
Cc1cc(N2CCC(c3nccn3Cc3ccccn3)CC2)nc2ccccc12	-9	-1%	32µM*	-11%
C#CCNC(=O)c1ccc2nccn2c1	-9	0%[87.6 µM]	141µM*	8%[87.6 µM]
CCn1cc(-c2cc3c(cn2)CN(Cc2ccncc2)CCN3)cn1	-19	2%[87.6 µM]	32µM*	-8%[87.6 µM]
CCCC(=O)Nc1nc(-c2c[nH]c3ccccc23)cs1	.	.	i	.
CCCOc1nc2ccccc2nc1C(C#N)C(=O)NCc1ccccc1 (stereo not drawn)	.	.	i	.
Cc1ccc(-n2nc3c(=O)n(CCCC(=O)NCCc4ccccc4)nc(C)c3c2C)cc1	10	5%	i	22%
COc1cc(NC(=O)Cn2c(NCc3ccccc3)nc3ccccc32)cc(OC)c1	.	.	i	.
SMILES	IP6K1 inhibitor	SNCA viab count	KDM5B inh	SNCA expr inhib
O=C1CCC2(C(=O)NCCCN3CCOCC3)CCCC=C2N1c1ccccc1 (stereo not drawn)	8	8%	i	-1%
COc1ccccc1CC(=O)NCc1nnc2ccc(-c3ccc(C)c(C)c3)nn12	1	-17%	32µM*	-20%
CCOc1ccc(CC(=O)NC2CCN(c3cc(-c4ccc(F)cc4)[nH]n3)C2)cc1OCC (stereo not drawn)	1	-22%	8.9µM*	-5%
Cc1ccc(CN2CCCCCNC(=O)CC2c2ccccc2)o1 (stereo not drawn)	6	4%	28µM*	-10%
COc1ccc(NC(=O)Nc2cccc(-c3ccc(N4CCOCC4)nn3)c2)cc1F	-14	-26%	?	20µM*
c1ccc(C(CNCc2ccsc2)N2CCCC2)cc1 (stereo not drawn)	.	.	i	.
CCCCNC(=O)c1cccc2c1CCN2C(=O)Nc1ccccc1	7	-7%	i	?
COCCC(=O)N1CCCC(C(=O)N2CCN(c3ccccn3)CC2)CCNC(=O)CC1 (stereo not drawn)	-9	-2%	28µM*	3%
